TDP1 block – blocks human tyrosyl-DNA phosphodiesterase 1. Q9NUW8. recombinant TDP1, AlphaScreen DNA substrate cleavage. Potency, µM (series often up to 130 µM), inactives show at the highest dose activity change, negative = inhibition, usual class: inhibitors. hit rate 0.28% among 350,000. AID 485290; also: % is scaled to controls: 0 for no effect and ±100 for the full control effect; nearly all actives have a fitted effect of over 40% in size
Target sequence (Q9NUW8 whole entry, looked up): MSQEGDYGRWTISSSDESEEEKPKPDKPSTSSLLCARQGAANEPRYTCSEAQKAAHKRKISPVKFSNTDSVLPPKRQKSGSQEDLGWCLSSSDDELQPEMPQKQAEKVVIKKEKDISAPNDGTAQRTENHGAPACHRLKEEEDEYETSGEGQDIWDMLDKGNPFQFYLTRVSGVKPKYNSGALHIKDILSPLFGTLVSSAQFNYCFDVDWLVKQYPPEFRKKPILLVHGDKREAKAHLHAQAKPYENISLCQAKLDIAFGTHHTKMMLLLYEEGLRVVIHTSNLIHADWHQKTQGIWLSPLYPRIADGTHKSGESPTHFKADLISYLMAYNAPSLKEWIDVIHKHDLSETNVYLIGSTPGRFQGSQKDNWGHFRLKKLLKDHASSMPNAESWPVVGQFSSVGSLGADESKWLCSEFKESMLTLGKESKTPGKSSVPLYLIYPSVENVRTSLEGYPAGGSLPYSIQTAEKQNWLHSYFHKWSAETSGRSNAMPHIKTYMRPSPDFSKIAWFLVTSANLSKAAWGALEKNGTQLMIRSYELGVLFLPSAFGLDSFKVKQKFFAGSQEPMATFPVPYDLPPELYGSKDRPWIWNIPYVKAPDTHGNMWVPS
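E. coli-derived human Tdp1, 1 nM final. Cpd preinc 15 min RT; substrate 15 nM final, 5 min RT; AS bead mix 10 ug/ml final, 10 min RT. Signal loss = tyrosine-FITC cleavage. No-enzyme wells = max signal.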
TDP1 cell CPT – DT40-hTDP1 cell growth loss with CPT | AID 686979 | hit rate 12% among 420,000 | chicken DT40 Tdp1-/-;hTDP1 cells + 20 nM CPT, ATP luminescence, 48 h | Potency, µM (highest dose often 46.2 µM), without a hit: top-dose activity change, negative = growth inhibition, most hits filed as inhibitors; also: % is scaled to controls: 0 for no effect and ±100 for the full control effect; nearly all actives have a fitted effect of over 55% in size
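Chicken DT40 Tdp1-/- cells complemented with human TDP1, 400 cells/well, exposed to compounds plus 20 nM camptothecin for at least 48 h at 37 C; viability read as ATP content by CellTiter-Glo luminescence.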
TDP1 cell noCPT – qHTS for Inhibitors of human tyrosyl-DNA phosphodiesterase 1 (TDP1): qHTS in cells in absence of CPT | DT40 Tdp1-/- hTDP1 cells, no CPT, ATP luminescence, 48 h | Potency, µM (doses to about 46.2 µM), inactives show at the top dose activity change, negative = growth inhibition, hits mostly inhibitors | hit rate 15% among 420,000 | AID 686978, 2013; also: % is scaled to controls: 0 for no effect and ±100 for the full control effect; nearly all actives have a fitted effect of over 55% in size
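Seeded 400 DT40-hTDP1 cells/well (vehicle DMSO, no 20 nM CPT); pinned compounds; ≥48 hr at 37 °C; CellTiter-Glo luminescence as viability measure.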
ClpP mod – qHTS Assay for Activators of ClpP; purified B. subtilis ClpP, FRET peptide cleavage, 20 min; Potency, µM (top dose mostly 57.5 µM), for inactives: top-dose activity change, negative = active; hit rate 1.9% among 340,000; active = well fitted falling curve with a large enough effect; inconclusive = small, poorly fitted or top-dose-only effect; inactive = no such curve, though single readings can be large or run the other way; also: the source files actives as falling curves though it sought activators and does not explain the sign; nearly all actives have a fitted effect of over 65% in size
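Purified B. subtilis ClpP, 10 microg/mL final in Tris/HCl pH8 with KCl, BSA, glycerol and Tween-20, cleaved an Abz/nitrotyrosine-quenched decapeptide. Fluorescence (ex 320, em 430) was read at 0 and 20 min at room temperature. Delta was normalized to 5.8 microM ADEP and DMSO/no-enzyme controls.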
* = called active by the depositor; [ ] = dose if it differs, or a comment. Rows were chosen to be rich in hits. Some 17% of all compounds tested hit in one or more screens of this group. Unless noted, calls follow the shape of the dose curve; as a rule, active = well fitted curve in the direction sought with a large enough effect; inconclusive = small, poorly fitted or top-dose-only effect, or another doubt; inactive = no such curve, though single readings can be large; an effect the other way counts as inactive or inconclusive. Potency is read from the fitted curve at half-maximal effect.

`CC1(c2ccccc2)NC(=O)N(CC(=O)N2CCN(S(=O)(=O)c3cccc(C(F)(F)F)c3)CC2)C1=O` (stereo unspecified) gave TDP1 cell CPT -23.9%, TDP1 cell noCPT -5.4% and ClpP mod -1.9%.
Screening Nc1c(Cl)ncnc1NCCc1ccc(O)cc1 returned TDP1 cell CPT 13µM*, TDP1 cell noCPT 5.8µM* and ClpP mod 1.2%.
CN(c1ccccc1)S(=O)(=O)c1ccc(C(=O)N2CCN(c3ccccc3)CC2)cc1 was read as TDP1 cell CPT -1.8%, TDP1 cell noCPT -13.4% and ClpP mod 0.6%.
Screening CN1CC(=O)NC1=NC(=O)c1ccc(Cl)c(S(=O)(=O)N2CCCCCC2)c1 returned TDP1 block 9.8%, TDP1 cell CPT inconclusive, TDP1 cell noCPT 8.2µM* and ClpP mod 0.7%.
Screening Cc1ccccc1Nc1c(-c2c[nH]c3ccccc23)nc2cccc(C)n12 returned TDP1 block 7.5%, TDP1 cell CPT inconclusive, TDP1 cell noCPT inconclusive and ClpP mod 3.6%.
`O=C(O)c1ccc(S(=O)(=O)/N=C2\C=C(Nc3ccccc3F)C(=O)c3ccccc32)cc1` gave TDP1 block 12.3%, TDP1 cell CPT -96.8% and TDP1 cell noCPT -85.7%.
CCOC(=O)COc1ccc(Br)cc1/C=C1\SC(N)=NC1=O was read as TDP1 block -5.0%, TDP1 cell CPT -3.8%, TDP1 cell noCPT inconclusive and ClpP mod -5.7%.
`CC(C)C1C(=O)N(Cc2cn(Cc3ccco3)nn2)CCS(=O)(=O)N1Cc1ccc(-c2ccc(F)cc2)cc1` (stereo unspecified) gave TDP1 cell CPT inconclusive, TDP1 cell noCPT 20.6µM* and ClpP mod 0.1%.
Screening Cc1ccc(C(C)C)cc1OCC(=O)NCCCn1ccnc1 returned TDP1 block 0.6%, TDP1 cell CPT inconclusive and TDP1 cell noCPT 23.1µM*.
`COc1ccc(S(=O)(=O)N(CC(=O)Nc2ccc3c(c2)OCO3)c2ccc(C)cc2)cc1` gave TDP1 cell CPT inconclusive, TDP1 cell noCPT inconclusive and ClpP mod -1.8%.
Nc1nc2cc(Cl)ccc2cc1C(=O)NCCCc1ccccc1 was read as TDP1 cell CPT inconclusive, TDP1 cell noCPT 14.6µM* and ClpP mod -28.1%.
For CCc1noc(C)c1C(=O)N1CCC(CCC(=O)Nc2cccc(OC)c2)CC1 the results were TDP1 block -0.1%, TDP1 cell CPT 9.2µM*, TDP1 cell noCPT 8.2µM* and ClpP mod 2.4%.
Cc1cccc(NC(=S)NNC(=S)NCc2ccccc2)c1 was read as TDP1 block 9.6%, TDP1 cell CPT -10.1%, TDP1 cell noCPT 3.0% and ClpP mod -0.1%.
For O=C(COc1ccccc1Cl)Nc1ccc2[nH]c(=O)[nH]c2c1 the results were TDP1 block -14.8%, TDP1 cell CPT 10.6%, TDP1 cell noCPT -12.4% and ClpP mod 15.8µM*.
Screening COc1ccc(C(=O)N(C)[C@H]2C[C@H]3c4[nH]c5ccccc5c4CCN3C(=O)[C@H]2CO)cc1 returned TDP1 cell CPT -16.9%, TDP1 cell noCPT inconclusive and ClpP mod 7.6%.
For COc1ccc(NC(=O)CSc2ccc3nc(-c4ccccc4)cn3n2)c(OC)c1 the results were TDP1 block 8.1%, TDP1 cell CPT 11.6µM*, TDP1 cell noCPT 9.2µM* and ClpP mod -27.4%.
Screening CC(=O)Nc1ccc(NC(=O)c2ccc3c(c2)CCN3S(=O)(=O)c2ccc(C)cc2)cc1 returned TDP1 block 0.0%, TDP1 cell CPT -10.1%, TDP1 cell noCPT -0.9% and ClpP mod -1.1%.
For CCN(c1ccccc1)S(=O)(=O)c1ccc(C(=O)N2CCCC(C(F)(F)F)C2)cc1 (stereo unspecified) the results were TDP1 block 0.0%[0.505 µM], TDP1 cell CPT 8.2µM*, TDP1 cell noCPT 23.1µM* and ClpP mod -3.3%.
O=C(Oc1ccc(/C=N/NC(=O)c2ccccc2F)cc1)c1ccccc1 was read as TDP1 block -4.1%, TDP1 cell CPT 9.2µM*, TDP1 cell noCPT 11.6µM* and ClpP mod -0.1%.
`C1=C(c2sc3ccccc3c2-c2ccc(OCCN3CCOCC3)cc2)CCCC1` gave TDP1 block 3.7%, TDP1 cell CPT inconclusive, TDP1 cell noCPT inconclusive and ClpP mod -5.5%.
Screening CC(Sc1nc2c(c(=O)[nH]1)CCCC2)C(=O)Nc1ccc(Br)cn1 (stereo unspecified) returned TDP1 block 39.8µM*, TDP1 cell CPT 23.1µM* and TDP1 cell noCPT 16.4µM*.

From PubChem BioAssay
